Data as given in PubChem BioAssay AID875 (National Center for Advancing Translational Sciences (NCATS), 2007).
Among all 75,000 compounds or so, about 35 (0.05%) were called active. What follows is part of a selection rich in actives, with near analogues and random picks from the rest. Unmarked numbers belong to inactive results. Calls follow the shape of the dose curve; as a rule, active = well fitted inhibition curve with a large enough effect; inconclusive = small, poorly fitted or top-dose-only effect; inactive = no such curve, though single readings can be large or run the other way.

target: Breast cancer type 1 susceptibility protein (Homo sapiens) (UniProt P38398); assay: qHTS Assay for Inhibitors of BRCT-Phosphoprotein Interaction (Green Fluorophore); conditions: BRCA1 BRCT-phosphopeptide binding, green fluorescence polarization; series mostly up to 76.9 µM; activity change, negative = inhibition: at the top concentration;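 as to activity change, negative = inhibition: plate controls were peptide without protein for full effect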
Sequence (P38398 whole entry, looked up): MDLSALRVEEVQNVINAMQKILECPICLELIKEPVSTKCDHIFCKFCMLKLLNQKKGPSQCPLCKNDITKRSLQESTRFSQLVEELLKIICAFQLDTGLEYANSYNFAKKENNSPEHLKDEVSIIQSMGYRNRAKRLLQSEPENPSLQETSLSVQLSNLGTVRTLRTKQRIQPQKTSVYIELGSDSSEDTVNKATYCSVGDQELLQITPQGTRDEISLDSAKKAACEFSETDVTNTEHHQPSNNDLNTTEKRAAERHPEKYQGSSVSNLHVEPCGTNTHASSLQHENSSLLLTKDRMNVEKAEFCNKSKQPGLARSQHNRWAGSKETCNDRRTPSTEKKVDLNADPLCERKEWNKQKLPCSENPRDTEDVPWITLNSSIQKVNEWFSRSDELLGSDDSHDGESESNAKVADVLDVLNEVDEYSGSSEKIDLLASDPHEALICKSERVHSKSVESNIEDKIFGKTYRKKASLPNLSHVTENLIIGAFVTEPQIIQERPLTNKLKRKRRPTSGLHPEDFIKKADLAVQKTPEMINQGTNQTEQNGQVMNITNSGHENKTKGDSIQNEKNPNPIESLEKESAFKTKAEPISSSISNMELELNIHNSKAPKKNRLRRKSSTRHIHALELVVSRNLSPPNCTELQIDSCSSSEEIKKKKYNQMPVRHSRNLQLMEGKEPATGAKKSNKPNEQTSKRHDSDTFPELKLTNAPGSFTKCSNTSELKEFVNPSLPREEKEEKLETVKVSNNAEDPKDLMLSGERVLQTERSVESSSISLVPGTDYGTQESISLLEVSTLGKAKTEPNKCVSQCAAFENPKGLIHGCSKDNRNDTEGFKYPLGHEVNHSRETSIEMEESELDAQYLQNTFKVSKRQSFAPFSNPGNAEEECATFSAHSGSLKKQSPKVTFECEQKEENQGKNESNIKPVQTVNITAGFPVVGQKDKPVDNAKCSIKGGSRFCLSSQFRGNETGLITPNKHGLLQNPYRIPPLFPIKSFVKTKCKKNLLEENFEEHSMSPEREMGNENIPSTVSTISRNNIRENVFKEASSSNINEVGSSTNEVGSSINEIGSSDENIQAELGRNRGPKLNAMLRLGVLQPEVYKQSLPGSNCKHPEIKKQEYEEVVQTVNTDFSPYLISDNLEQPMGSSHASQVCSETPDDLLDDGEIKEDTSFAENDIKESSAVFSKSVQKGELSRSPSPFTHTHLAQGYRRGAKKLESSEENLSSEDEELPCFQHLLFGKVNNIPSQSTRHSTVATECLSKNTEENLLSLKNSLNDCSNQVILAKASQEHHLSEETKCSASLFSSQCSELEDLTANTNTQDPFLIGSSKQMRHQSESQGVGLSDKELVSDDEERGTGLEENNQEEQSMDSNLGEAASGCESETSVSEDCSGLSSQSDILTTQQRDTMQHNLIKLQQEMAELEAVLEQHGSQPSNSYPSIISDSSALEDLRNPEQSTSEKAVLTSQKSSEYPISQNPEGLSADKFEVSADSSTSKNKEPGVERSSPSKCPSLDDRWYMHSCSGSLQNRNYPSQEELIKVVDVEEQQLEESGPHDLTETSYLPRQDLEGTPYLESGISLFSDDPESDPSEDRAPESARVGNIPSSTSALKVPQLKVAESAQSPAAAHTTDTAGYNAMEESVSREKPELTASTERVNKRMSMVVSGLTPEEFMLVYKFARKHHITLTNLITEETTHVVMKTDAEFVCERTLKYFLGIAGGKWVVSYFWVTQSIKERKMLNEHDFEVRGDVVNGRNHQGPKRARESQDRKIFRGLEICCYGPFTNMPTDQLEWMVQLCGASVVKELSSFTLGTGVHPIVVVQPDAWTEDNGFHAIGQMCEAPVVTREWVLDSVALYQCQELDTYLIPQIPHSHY
Experimental: NIH Molecular Libraries Screening Centers Network [MLSCN]
NIH Chemical Genomics Center [NCGC]
PI Name: Natarajan, Amarnath; University of Texas
A complex of BRCT (C-terminal portion of BRCA1, MW ~35 kDa, His-tagged) and fluorescently labeled pBACH1 phosphorylated 10 aa peptide fragment of BACH1, a helicase implicated in DNA repair, is incubated with library members. Inhibitors of BRCT-pBACH1 binding are detected by a decrease in the fluorescence polarization (FP) of the fluorophore. In order to minimize the effect of fluorescence artifacts and to increase the overall robustness of the screen, the compound library members were incubated in separate reactions with fluorescein labeled probe-protein complexes. Protein and labeled probes were supplied by Dr. Amarnath Natarajan, Department of Pharmacology and Toxicology, University of Texas Medical Branch Galveston, TX.
Assay Buffer: 16mM Na2HPO4, 4 mM NaH2PO4, 150 mM NaCl, 1 mM EDTA, 1 mM DTT, 0.02% NaN3, and 0.01% Tween 20 at pH 7.3.
100 nM labeled decapeptide/250 nM protein in columns 1, 2, 5 - 48. Titration of unlabeled decapeptide control (from 10 mM, then 1:2 dilution in duplicate) pin-transferred to column 2, rows 1 to 16. Column 1 is neutral.
Three uL of reagents were dispensed to 1536-well Greiner black solid-bottom plates. Compounds and controls (23 nL) were transferred
via Kalypsys PinTool. The plates were incubated for 12 min at room temperature, and then read on ViewLux (Perkin-Elmer) High throughput CCD imager using FITC for the fluorescein-labeled decapeptide probe polarization filter sets. During dispense, reagent bottles were kept submerged into 4 deg C water bath and all liquid lines were covered with aluminum foil to minimize probe and protein degradation. All screening operations were performed on a Kalypsys robotic system (Kalypsys, Inc., San Diego, CA) containing one RX-130 and two RX-90 anthropomorphic robotic arms. The timing and order of assay plates passing through the screening system were adjusted such that each compound library plate was assayed against the fluorescein- and rhodamine-labeled assay systems at immediately adjacent time points.
Potency is read from the fitted curve at half-maximal effect.

Row | Compound | activity change, negative = inhibition | Potency
1 | Cc1ccccc1OCC(=O)Nc1ccc(N2CCN(C(=O)C(C)C)CC2)c(Cl)c1 | -0.753% | 
2 | CCOC(=O)Nc1ccccc1N1C(=O)c2ccccc2C1=O | -2.15% | 
3 | COc1cc([C@H]2c3cc4c(cc3[C@@H](O[C@@H]3O[C@H]5CO[C@@H](C)O[C@]5(O)C[C@H]3O)[C@@H]3COC(=O)[C@H]23)OCO4)cc(OC)c1O | -3.38% | 
4 | OCCCN1c2ccccc2Nc2nnc(-c3ccccc3)cc21 | 0.333% | 
5 | CCOC(=O)C1C(=O)OC2(CCCC2)C1C(=O)OCC (stereo unspecified) | -2.01% | 
6 | CCC1CCCCN1C(=O)Nc1cccc(NC(=O)N2CCCCC2CC)c1 (stereo unspecified) | inactive | 
7 | COc1ccc(OC)c(CN2C(=O)CCC2(C)C(=O)NC2CCCCCC2)c1 (stereo unspecified) | 0.0804% | 
8 | CCn1c(CNC(=O)c2ccc(OC)c(OC)c2)nnc1SCC(=O)Nc1ccccc1 | -1.99% | 
9 | Cc1cc(N=CC2=C(O)CCCC2=O)no1 | 0.2% | 
10 | CCN1C(=O)c2cccc3c(N)ccc1c23 | -1.28% | 
11 | CCCCCOC(=O)NCCOC(=O)Nc1ccc(C(=O)OCC)cc1 | -3.13% | 
12 | Cc1c(S(=O)(=O)O)oc2c1C(=O)C(=O)c1c-2ccc2c1CCCC2(C)C |  | 31.6 µM (active)
13 | CCCOC(=O)Cc1c(O)c2ccccc2[nH]c1=O | -0.683% | 
14 | CC1CCN(c2nc3c(c(=O)[nH]c(=O)n3C)n2CCCc2ccccc2)CC1 | 4.69% | 
15 | CCNc1nc(NCC)nc(N(C)n2cnnc2)n1 | -1.9% | 
16 | O=C(CN1CCN(C(=O)c2ccco2)CC1)Nc1ccc(Cl)c(C(F)(F)F)c1 | 2.17% | 
17 | CCC(=O)c1ccc(OCC(O)CN2CCN(c3cccc(C(F)(F)F)c3)CC2)cc1 (stereo unspecified) | -3.1% | 
18 | Cc1cc(C)cc(OCc2nnc(SCC(=O)OC3CCCCC3)o2)c1 | -1.6% | 
19 | O=C(CC1NCCNC1=O)Nc1ccc(Oc2ccccc2)cc1 (stereo unspecified) | -1.54% | 
20 | CS(=O)(=O)c1ccc2nc(NC(=O)C3C4C=CC(C4)C3C(=O)O)sc2c1 (stereo unspecified) | -1.62% | 
21 | Cc1ccc(S(=O)(=O)N2CCC(C(=O)N[C@@H](C)C(=O)NCCc3ccccc3)CC2)cc1 | -2.76% | 
22 | Cn1cnc2c1c(=O)n(Cc1c(Cl)cccc1Cl)c(=O)n2C | 1.6% | 
23 | Cc1ccc2nc(NC3=NCN(CCc4ccccc4)CN3)nc(C)c2c1 | -1.27% | 
24 | N#Cc1c(NC(=O)CSc2nc3ccccc3c(=O)n2Cc2ccco2)sc2c1CCCC2 | 0.27% | 
25 | COc1ccc(-c2oc3cc(OC)ccc3c2C(=O)c2ccc(C#N)cc2)cc1 | 0.239% | 
26 | Cn1c(=O)c2c(ncn2CC(=O)N2CCN(c3ccccc3)CC2)n(C)c1=O | -2.15% | 

Row | Compound | activity change, negative = inhibition | Potency
27 | CCc1c(O)nc(SCC(=O)N2CCCCC2)n(-c2ccccc2C)c1=O | -0.89% | 
28 | O=S(=O)(/C=C/c1ccccc1)NCCc1ccccn1 | -2.8% | 
29 | Cc1c2cnn(-c3ccccc3)c(=O)c2c(C)n1CCCC(=O)N1CCN(C)CC1 | -0.857% | 
30 | CC(=O)c1nc(N2C(=O)C3CC=C(C)CC3C2=O)sc1C (stereo unspecified) | 0.509% | 
31 | Cn1cccc1C(=O)N1CCC[C@@]2(CCN(Cc3nccs3)C2)C1 | -1.08% | 
32 | CCOc1ccc2[nH]c(=O)c(CN(Cc3nnnn3CCc3ccccc3)CC3CCCO3)cc2c1 (stereo unspecified) | 2.17% | 
33 | N#CCC(=O)NC(=O)NCC1CC1 | -1.78% | 
34 | COc1ccc(S(=O)(=O)NC(CC(=O)NCc2ccccc2OC)c2ccco2)cc1 (stereo unspecified) | -1.17% | 
35 | Cn1c(SCC(=O)Nc2cccc(NC(=O)c3cccs3)c2)nnc1-c1ccncc1 | -1.53% | 
36 | CCOC(=O)c1cc2n(c1N)-c1ccccc1C2=O |  | 15.8 µM (active)
37 | COc1cc2c(cc1O)C(SC)=NC(C)(C)C2 | -1.19% | 
38 | CCc1nc(Nc2ccc3nccnc3c2)c2oc3ccccc3c2n1 | 4.22% | 
39 | CN(C)CCOC(=O)C(c1ccccc1)C1(O)CCCC1 (stereo unspecified) | -1.8% [at 3.08 µM] | 
40 | Cc1cc(C(=O)Nc2c(C)n(C)n(-c3ccccc3)c2=O)cs1 | -7% | 
41 | O=C(NCCSc1ccccc1)c1ccco1 | 0.586% | 
42 | Cc1n[nH]c(C)c1S(=O)(=O)N1CCCC(C(=O)NCC2COc3ccccc3O2)C1 (stereo unspecified) | -1.37% | 
43 | COc1ccc(-c2nnco2)cc1OC | -1.75% | 
44 | C=CCSc1nc2c(c(=O)[nH]1)C(C(C)C)C(C#N)=C(N)O2 (stereo unspecified) | -0.716% | 
45 | Cc1nnc(NC2=NCCCCC2)o1 | -1.75% | 
46 | C=CCn1c(COc2ccccc2C)nnc1SCC(=O)O | -0.75% | 
47 | COC(=O)[C@@H]1C[C@@]2(O)[C@@H](O)[C@@H](O)[C@@H](O)C[C@H]2N1Cc1ccc(C)s1 | -3.88% | 
48 | O=C(C(Cc1ccccc1)n1cccc1)N1CCN(C2CCCCC2)CC1 (stereo unspecified) | 0.978% | 
49 | CC1CN(C(=O)CN2C(=O)NC(C)(c3ccccc3)C2=O)CC(C)O1 (stereo unspecified) | 1.73% | 
50 | CN1CCc2nc(-c3ccccc3)c(-c3ccccc3)cc2C1 | -0.939% [at 15.4 µM] | 
51 | Cc1cc(/C=N/n2cnnc2)c(C)n1-c1cccc(C(=O)O)c1 | -0.794% | 
